A selection: hits, their analogues and other compounds. The true share with any hit is near 3.3%.
KCC2 mod: KCC2 cotransporter modulators, thallium flux, primary screen, cell-based, HEK293 KCC2, FluoZin-2 fluorescence, MLSMR; Solute carrier family 12 member 5 (Homo sapiens), Q9H2X9; KCC2 cells, thallium flux FluoZin-2 fluorescence; B-score of Tl+ flux slope (higher = more flux/activation; lower = inhibition) at 10 µM; 190,000 tested, 2.2% active;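 active means thallium flux slope and its plate-corrected score both differing from the plate sample mean at a set confidence after two filtering rounds, in either direction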;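 further: slope of fluorescence scaled to starting intensity during 10 to 20 s after thallium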
Target sequence (Q9H2X9 whole entry, looked up): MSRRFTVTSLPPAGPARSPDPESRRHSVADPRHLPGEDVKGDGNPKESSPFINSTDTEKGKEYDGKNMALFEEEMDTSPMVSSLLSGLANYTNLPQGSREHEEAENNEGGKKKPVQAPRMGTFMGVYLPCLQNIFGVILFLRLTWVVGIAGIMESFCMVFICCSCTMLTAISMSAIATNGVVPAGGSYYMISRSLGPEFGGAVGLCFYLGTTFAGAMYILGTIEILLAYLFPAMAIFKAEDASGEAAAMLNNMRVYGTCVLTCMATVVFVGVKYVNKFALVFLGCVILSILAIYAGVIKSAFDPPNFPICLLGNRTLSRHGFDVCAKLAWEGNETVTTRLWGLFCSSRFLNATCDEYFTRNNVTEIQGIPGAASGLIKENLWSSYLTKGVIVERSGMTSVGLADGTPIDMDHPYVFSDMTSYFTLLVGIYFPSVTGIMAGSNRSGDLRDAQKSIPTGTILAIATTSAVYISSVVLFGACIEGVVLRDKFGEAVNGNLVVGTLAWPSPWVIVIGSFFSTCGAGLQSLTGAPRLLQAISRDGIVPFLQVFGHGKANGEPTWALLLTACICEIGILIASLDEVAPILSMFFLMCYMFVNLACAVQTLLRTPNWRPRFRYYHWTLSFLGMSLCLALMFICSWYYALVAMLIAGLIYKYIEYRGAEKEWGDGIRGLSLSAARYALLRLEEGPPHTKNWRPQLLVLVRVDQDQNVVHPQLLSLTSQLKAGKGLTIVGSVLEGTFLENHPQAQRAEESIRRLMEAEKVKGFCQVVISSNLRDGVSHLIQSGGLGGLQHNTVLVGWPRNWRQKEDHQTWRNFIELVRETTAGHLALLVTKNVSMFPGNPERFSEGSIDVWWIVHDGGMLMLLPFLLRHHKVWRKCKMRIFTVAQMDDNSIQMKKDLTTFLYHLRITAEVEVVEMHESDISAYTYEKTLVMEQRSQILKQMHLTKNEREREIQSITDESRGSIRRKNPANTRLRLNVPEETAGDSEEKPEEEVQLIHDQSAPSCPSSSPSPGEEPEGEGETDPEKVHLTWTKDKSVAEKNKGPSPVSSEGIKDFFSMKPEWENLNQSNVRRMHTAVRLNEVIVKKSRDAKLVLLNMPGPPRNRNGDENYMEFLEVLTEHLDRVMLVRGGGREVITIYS
PHOSPHO1 block: PubChem AID 1565. recombinant PHOSPHO1, absorbance phosphatase assay. inhibition, % at 13.3 µM. 290,000 tested, 1.1% active; in the data active means inhibition above about 60%
Calb FLC: C. albicans growth inhibition with fluconazole, primary screen, CaCi-2 strain, Alamar Blue fluorescence. 300,000 tested, 0.57% active. growth inhibition, % (test concentration not listed). C. albicans CaCi-2 (fluconazole-resistant clinical isolate) + fluconazole, 48 h;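 active means growth inhibition above about 58% in most replicates, limit read from the data, passing the limit was not always enough; inconclusive means exactly half the replicates above a set limit; inactive means most replicates below a set limit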;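 further: all wells also contain fluconazole at 8 µg/ml as a sub-toxic cotreatment; 0% = median of DMSO wells and 100% = median of geldanamycin control wells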
Efflux pump inh: inhibitors of Candida efflux pumps in yeast, primary screen, S. cerevisiae, Nile Red, multiplex; S. cerevisiae Candida pump triplex; inhibition, % at 10 µM; 330,000 tested, 0.44% active; AID 485275, 2010;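 active means plate passing quality check with inhibition over a set limit, or well fluorescence over plate mean plus 4 SD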;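 further: Nile Red retained in pooled yeast measured as flow cytometry median fluorescence; 0% = buffer negative control and 100% = Enniatin B positive control; higher means more Nile Red kept so more efflux inhibition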
H9c2 protect: cardioprotection against H2O2-induced cell death, primary screen, uHTS, H9c2 cells, ATPLite luminescence; H9c2 cardiomyocytes, H2O2 injury protection, 2 h; 360,000 tested, 0.63% active; protection from H2O2 cell death, % at 20 µM;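 active means compounds giving at least 50% protection of heart cells from peroxide-induced death in the single-dose screen, raw or plate-pattern-corrected value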;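 further: 0% = DMSO wells with peroxide and 100% = DMSO wells without peroxide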
KCC2 secondary: KCC2 modulators in sodium-free buffer, confirmation, cell-based, HEK293 KCC2, thallium flux, secondary assay; 3,700 tested, 15% active; FluoZin2 fluorescence; stronger effect = higher value; shares compounds with KCC2 mod; normalised thallium flux (F/F0 slope) at 10 µM; AID 1713, 2009;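 active means thallium flux slope above the same plate's solvent-only control mean plus 3 SD; inconclusive means the two replicate wells disagree; inactive means no significant difference from solvent-only control wells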
KCC2 bumet counter: thallium flux persisting under bumetanide in KCC2 cells, confirmation, counter-screen for KCC2 modulator project, cell-based, HEK293 KCC2, FluoZin2, secondary assay 3. shares compounds with KCC2 mod. HEK293-KCC2 + bumetanide/ouabain; stronger effect = higher value. normalized thallium flux at 10 µM. 3,700 tested, 49% active;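 active means thallium entry rate above the same plate's blocked-transporter control wells by more than 3 SD; inconclusive means the two repeat wells disagree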;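 further: raw slope of fluorescence over initial fluorescence between 10 and 20 s after thallium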
KCC2 secondary2: KCC2 modulators without ouabain present, confirmation, cell-based, HEK293 KCC2, thallium flux, FluoZin2, secondary assay 2 | shares compounds with KCC2 mod | thallium flux FluoZin2 fluorescence; actives lie on both sides; F/F0 rise rate, 10–20 s post-thallium | normalized thallium flux at 10 µM | 3,700 tested, 23% active | AID 1715, 2009;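 active means thallium flux slope more than 3 SD above or below the plate's solvent-only control mean, mostly below; inconclusive means the two repeat wells disagreed; inactive means no significant shift from solvent-only controls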;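 further: raw slope with 0.1% DMSO as baseline and bumetanide as block control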
HEK counter1: thallium flux modulation in parental HEK cells, confirmation, counter-screen for KCC2 modulator project, cell-based, counterscreen 1. HEK293 parental cells, thallium flux FluoZin2, ouabain; baseline-ratio fluorescence slope, 10–20 s after thallium. thallium flux rate (normalised fluorescence) at 10 µM. AID 1716, 2009. shares compounds with KCC2 mod. 3,700 tested, 46% active;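 active means thallium flux rate significantly above the same plate's solvent-only control wells, beyond their mean plus 3 SD; inconclusive means the two replicate wells gave conflicting results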
KCC2 ouabain: KCC2 inhibitors and activators, ouabain retest, confirmation, HEK-KCC2 cells. shares compounds with KCC2 mod. raw Tl+ flux slope (below DMSO = inhibition, above = activation) at 10 µM. 3,700 tested, 48% active. HEK293-KCC2, thallium flux FluoZin2 fluorescence; bidirectional: low = inhibitor, high = activator. AID 1717, 2009;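 active means thallium flux slope beyond 3 SD from same-plate DMSO control mean in most replicates, usually higher, sometimes lower; inconclusive means repeat tests gave conflicting results; inactive means no significant difference from controls in most replicates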;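 further: slope of initial-normalized fluorescence between seconds 10 and 20 after thallium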
HEK counter2: native HEK Tl+ uptake effects, second counter-screen – HEK cells, counterscreen 2, counter-screen for KCC2 modulator project, confirmation; shares compounds with KCC2 mod; thallium flux slope at 10 µM; HEK293 parental, thallium flux FluoZin-2 fluorescence slope; 3,700 tested, 33% active; AID 1718, 2009;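 active means thallium flux slope above the same plate's solvent-control mean plus 3 SD in both duplicate wells; inconclusive means duplicate wells that disagreed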;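 further: run without ouabain in cells lacking the KCC2 cotransporter; slope of fluorescence scaled to its starting value between 10 and 20 s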
Starred values were filed as active, the others as inactive.

What do the screens show for `COc1ccccc1C(=O)NCCC(=O)Nc1cccc(S(=O)(=O)N2CCCC2)c1`?
Efflux pump inh: 0; H9c2 protect: 2

What do the screens show for `COc1ccc(C(=O)Nc2cc(OC)c(Cl)cc2OC)cc1`?
KCC2 mod: -4.5*; PHOSPHO1 block: 20; Calb FLC: 13; Efflux pump inh: 0; H9c2 protect: -10; KCC2 secondary: 0.0098; KCC2 bumet counter: 0.0086*; KCC2 secondary2: 0.033; HEK counter1: 0.015*; KCC2 ouabain: 0.021; HEK counter2: 0.011

How did CC(C)n1c(C(F)(F)F)nc2cc(C(=O)N3CCCCC3)ccc21 do in these assays?
KCC2 mod: 0.33; PHOSPHO1 block: 28; Calb FLC: 3; Efflux pump inh: 0; H9c2 protect: -4

What do the screens show for `O=C(NCCCCc1ccccc1)C1CC(c2cccc(F)c2)=NO1` (centres undefined)?
KCC2 mod: -2.7*; PHOSPHO1 block: 26; Calb FLC: -3; Efflux pump inh: 0; H9c2 protect: -4; KCC2 secondary: 0.0069; KCC2 bumet counter: 0.0037; KCC2 secondary2: 0.025*; HEK counter1: 0.0067; KCC2 ouabain: 0.016; HEK counter2: 0.0094

How did CCOC(=O)C1CCCN(C(=O)CCCn2nc(C)n3c(cc4sccc43)c2=O)C1 (centres undefined) do in these assays?
KCC2 mod: -4.2*; PHOSPHO1 block: 7; Calb FLC: 1; Efflux pump inh: 0; H9c2 protect: 12; KCC2 secondary: 0.009; KCC2 bumet counter: 0.0088*; KCC2 secondary2: 0.033; HEK counter1: 0.007; KCC2 ouabain: 0.021; HEK counter2: 0.011

Screening data from PubChem.
